Rab9 prom act = activators of Rab9 promoter | Potency, µM (titrated, usually from 9.22 µM), without a hit: top-dose activation, negative = inhibition, usual class: activators | AID 485297 | Huh7 Rab9 promoter-luciferase reporter, luminescence, 24 h | actives 2.8% (n = 320,000); note: % of control where 0% means no effect; nearly all actives have a fitted effect of over 60% in size
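Huh7 cells stably carrying a Rab9 promoter-luciferase reporter, 1500 cells per well in OP-MEM I with 10% FBS, treated with compound 24 hours at 37C. Luciferase activity read by luminescence after 10 minutes with Amplite reagent.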
FLuc modulator = inhibits or activates purified firefly luciferase, miR-21 counter-screen; actives 6.9% (n = 360,000); Potency, µM (series often up to 57.5 µM), for inactives: at the highest dose activity change, negative = inhibition, actives largely listed as inhibitors; purified FLuc, Km substrates, luminescence inhibition;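 note: plate controls were vehicle for no effect and reference inhibitor for full effect; nearly all actives have a fitted effect of over 55% in size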
Target sequence (P08659 whole entry, looked up): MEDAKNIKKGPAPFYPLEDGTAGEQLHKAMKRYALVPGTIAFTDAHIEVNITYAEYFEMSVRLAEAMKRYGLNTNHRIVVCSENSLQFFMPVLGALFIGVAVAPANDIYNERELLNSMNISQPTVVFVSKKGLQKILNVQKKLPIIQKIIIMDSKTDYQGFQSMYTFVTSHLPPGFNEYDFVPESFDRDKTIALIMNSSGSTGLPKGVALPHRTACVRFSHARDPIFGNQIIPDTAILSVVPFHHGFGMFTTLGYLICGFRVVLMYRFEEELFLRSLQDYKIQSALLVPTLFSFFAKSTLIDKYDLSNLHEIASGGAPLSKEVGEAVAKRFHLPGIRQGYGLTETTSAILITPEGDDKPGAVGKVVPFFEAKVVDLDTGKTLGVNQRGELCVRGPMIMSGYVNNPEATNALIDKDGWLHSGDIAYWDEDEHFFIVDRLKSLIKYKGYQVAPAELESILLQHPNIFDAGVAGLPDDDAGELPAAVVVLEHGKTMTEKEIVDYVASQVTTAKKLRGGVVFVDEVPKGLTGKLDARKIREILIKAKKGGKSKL
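Purified P. pyralis luciferase, 10 nM final, with Km-level 10 uM D-luciferin and 10 uM ATP in 50 mM Tris acetate pH 7.5, 10 mM Mg acetate, 0.01% Tween-20, 0.05% BSA; 6-point qHTS titration about 60 µM downward; luminescence read.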
NPC1 promoter act = activates the NPC1 promoter. Huh7 NPC1 promoter luciferase reporter, 24 h. Potency, µM (top dose mostly 9.22 µM), without a hit: at the top dose activation, hits mostly activators. actives 2.4% (n = 320,000). AID 485313; note: % of control where 0% means no effect; nearly all actives have a fitted effect of over 60% in size
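Huh7 reporter cells (NPC1 promoter driving luciferase) are dosed with compound for 24 h at 37 °C, 5% CO2; luciferase detection reagent is then added and luminescence measured after 10 min at ambient temperature.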
ELG1 genotox = inducers of genotoxicity in HEK293T ELG1-luciferase cells | HEK293T ELG1-luciferase reporter, luminescence, 16 h | Potency, µM (doses to about 46 µM), for the others: top-dose activity change, positive = activation, most hits filed as activators | actives 1.3% (n = 330,000); note: % of control where 0% means no effect; nearly all actives have a fitted effect of over 60% in size
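Genotoxic stress is detected as increased luminescence from luciferase-tagged ELG1 in HEK293T cells, measured with ONE-Glo after a 16 hr treatment at 37 °C.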
SMN2 splice up = enhancers of SMN2 splice variant expression; HEK293 SMN2-luciferase splicing reporter, luminescence, 30-36 h; AID 1458; actives 2.8% (n = 210,000); Potency, µM (titrated, usually from 46.1 µM), for the others: at the highest dose activity change, positive = activation, usual class: activators; note: % of control where 0% means no effect; nearly all actives have a fitted effect of over 55% in size
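HEK293 cells carry an SMN2 […]–luciferase reporter in which exon 7 inclusion puts luciferase in frame. Cells were plated 10-12 h before compound addition, then incubated 30-36 h at 37C. ONE-Glo luminescence was read; sodium butyrate at 4.5 mM final served as control.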
ELG1 DNA repair = inhibitors of ELG1-dependent DNA repair in HEK293T cells | actives 2.3% (n = 330,000) | Potency, µM (top dose mostly 46.1 µM), for inactives: at the highest dose activity change, negative = inhibition, most hits filed as inhibitors | HEK293T ELG1-luciferase reporter, luminescence, 16 h; DNA damage induced by 5-fluorouridine; note: % is set by controls: 0 for no effect and ±100 for the full control effect; nearly all actives have a fitted effect of over 55% in size
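Overnight (16 hr) co-exposure of 2,000 cells/well to 5-fluorouridine and compound at 37 °C preceded detection. Luciferase was quantified via ONE-Glo luminescence; loss of signal denotes inhibition.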
* hit, by the source's call; ? = inconclusive; . = no result given; [ ] = remark or other dose. Compounds with a hit are over-represented: about 9.3% of the library has one in this group of screens. Calls come from the whole dose curve; as a rule, active = well fitted curve in the direction sought with a large enough effect; inconclusive = small, poorly fitted or top-dose-only effect, or another doubt; inactive = no such curve, though single readings can be large; an effect the other way counts as inactive or inconclusive. Potency is the fitted concentration of half-maximal effect.

SMILES	Rab9 prom act	FLuc modulator	NPC1 promoter act	ELG1 genotox	SMN2 splice up	ELG1 DNA repair
CC1=C(c2ccc(Cl)cc2)S(=O)(=O)N=C1N1CCN(c2cccc(C(F)(F)F)c2)CC1	.	-12.3%	.	.	.	.
CC(=O)Nc1ccc(NC(=O)COc2ccc3c(c2)CCC3)cc1	-1.7%	-16.7%	-5.4%	4.9%	-4.5%	-9.6%
Cc1ccc(C)c(N2CCN(C(=O)C3CCN(S(=O)(=O)c4c(C)noc4C)CC3)CC2)c1	-27.7%	-0.2%	-17.1%	-4.9%	.	11.6µM*
Cn1c(=O)c2c(nc(N/N=C/c3ccc(OC(=O)c4ccco4)cc3)n2Cc2ccccc2)n(C)c1=O	-11.7%	-0.4%	-8.8%	-0.7%	-29.8%	20.6µM*
C=CC[C@@H](CC(=O)N[C@@H](CO)Cc1ccccc1)C(=O)N[C@H](COC(=O)[C@@H](CC=C)CC(=O)OC(C)(C)C)Cc1c[nH]c2ccccc12	.	.	.	-6.9%	.	20.6µM*
Cc1cccc(C(=O)N2CCN(Cc3nc4sc5c(c4c(=O)[nH]3)CCCC5)CC2)c1	-2.7%	2.8%	0.4%	-35.9%	.	-6.3%
Cc1cc(-c2nc3ncccc3o2)ccc1N	?	16.9µM*	?	?	11.2µM*	?
O=C(NCCc1ccc(C(F)(F)F)cc1)C1CC(=O)N(Cc2ccccc2)C1 (stereo unspecified)	-10.8%	2.7%	-9.1%	5.2%	.	9.2%
C=CCn1c(-c2sccc2C)n[nH]c1=S	-5.2%	-6.8%	0.0%	-1.0%	-15.2%	-2.3%
COc1ccc(C(=O)Nc2nc3cc4c(cc3s2)OCO4)c(OC)c1	0.794µM*	0.426µM*	0.794µM*	?	.	?
Nc1nc(-c2ccc3c(c2)CCCC3)c(CC(=O)O)s1	4.1%	23.9µM*	-0.7%	-0.7%	.	2.7%
CCn1c(=NC(=O)c2ccco2)sc2cccc(F)c21	10.0%	16.9µM*	5.1%	14.6µM*	15.8µM*	?
COc1ccc(-c2noc(N3CCC(C(=O)Nc4ccccc4Cl)CC3)n2)cc1	4.1%	4.3%	-7.2%	-18.4%	.	?
Cc1cc(F)ccc1NC(=O)c1csc2c1CCC(C)C2 (stereo unspecified)	.	?	.	.	6.31µM*	.
CN1C[C@@H]2C(c3ccc(C(F)(F)F)cc3)C3(c4ccc(C#N)cc4)CC2(C3)[C@H]1c1ccccc1 (stereo partly specified)	-13.6%	2.1%	-4.8%	-9.4%	-26.1%	?
C/C(CC(=O)Nc1cc(Cl)ccc1C)=N\NC(=O)C(=O)N1CCCC1	-0.9%	1.3%	2.1%	-0.8%	.	3.6%
CC1CCc2c(sc(NC(=O)COC(=O)C3CCCO3)c2C#N)C1 (stereo unspecified)	21.7%	?	12.1%	17.1%	19.8%	?
O=C(CSc1nc2ccccc2[nH]1)c1ccc(Cl)s1	15.3%	?	17.7%	25.1%	.	?
CCN(CC(=O)NCc1cccs1)C(=O)c1ccc(NS(=O)(=O)c2ccc(C(C)=O)cc2)cc1	-4.0%	0.0%	0.0%	-10.0%	.	9.5%
O=C(O)CCCCCN1C(=O)/C(=C\c2ccc(-c3ccc(Cl)cc3)o2)SC1=S	-4.2%	?	-2.5%	3.7%	.	16.8%
Oc1cc(-n2cccn2)c(O)cc1-n1cccn1	-2.0%	16.9µM*	-0.5%	?	.	?
Cc1ccc(C(=O)CNc2ccc(C)cc2C)cc1	1.7%	13.5µM*	-2.0%	3.4%	.	?
Cc1ccc(OC(=O)c2oc3ccc(F)cc3c2C)c(C)c1	8.2%	7.57µM*	22.5%	13.6%	16.9%	?
O=C1CC(c2ccccc2)CC(=O)C1CS(=O)(=O)c1ccccc1 (stereo unspecified)	-6.5%	-6.7%	-3.0%	-0.2%	12.1%	0.5%
COc1ccc(C(=O)NCCNc2nc3ccc(C)cc3cc2C#N)cc1	-11.1%	0.4%	-1.1%	?	.	1.6%
SMILES	Rab9 prom act	FLuc modulator	NPC1 promoter act	ELG1 genotox	SMN2 splice up	ELG1 DNA repair
COc1cc2ccccc2cc1C(=O)Nc1cccc(-c2nc3cc(C)c(C)cc3o2)c1	.	1.2µM*	.	.	-2.4%	.
O=C(OCc1cccc(Cl)c1)c1cc(S(=O)(=O)N2CCCCC2)ccc1N1CCOCC1	3.3%	3.5%	2.8%	-5.4%	.	?
Cc1cc(C)n(-c2nc(-c3cccc(Cl)c3)cs2)n1	?	10.7µM*	?	?	17.6%	?
COc1ccc(-c2csc3nc(-c4ccccc4)oc(=O)c23)cc1OC	-19.6%	-15.7%	-1.1%	?	-69.2%	14.3%
O=C(NC(=S)Nc1cnc2ccccc2c1)c1ccccc1	3.55µM*	7.57µM*	?	?	11.2µM*	?
CCC(=O)Nc1nc(C)c(-c2csc(Nc3cccc(O)c3)n2)s1	2.5%	10.7µM*	13.4%	-9.5%	.	2.59µM*
COc1cccc(NC(=O)C(=S)NC2CCCCC2)c1	0.794µM*	2.39µM*	2µM*	?	3.55µM*	?
CCOC(=O)Cc1csc(NC(=S)NC(=O)c2ccc(C)cc2)n1	-17.8%	12µM*	-13.4%	2.2%	.	?
Cc1cc(S(=O)(=O)Nc2cc3c(cc2NCc2ccccc2)n(C)c(=O)n3C)ccc1F	.	23.9µM*	.	.	10µM*	.
CSc1ccc(-c2nc3cccc(C)n3c2Nc2ccc3c(c2)OCO3)cc1	.	-5.4%	.	.	1.2%	.
Cc1ccc(-c2cc(=O)c3cc(F)ccc3[nH]2)cc1	15.6%	26.9µM*	0.6%	12.2%	?	25.3%
CCc1ccc(OCC(=O)NC(Cc2c[nH]c3ccccc23)C(=O)O)cc1 (stereo unspecified)	.	?	.	.	-5.8%	.
COc1cccc2cc(-c3nc4ccc(C)cc4[nH]3)c(=O)oc12	.	0.536µM*	.	.	.	.
CCOC(=O)C1=C(COC(=O)/C=C/c2ccc(SC)cc2)NC(=O)NC1C (stereo unspecified)	0.0%	-2.2%	0.8%	-8.8%	.	10.3µM*
CC(=O)c1ccc(NC(=O)C2CCCN(S(=O)(=O)c3ccc4c(c3)CCCN4C(C)=O)C2)cc1 (stereo unspecified)	.	4.7%	.	.	.	.
CC(=O)Nc1ccc(NC(=O)c2ccccc2F)cc1	-5.5%[1.84 µM]	?	15.7%	?	?	?
COc1ccc(/C=C/C(=O)Nc2cccc(N3CCOCC3)c2)cc1OC	3.3%	26.9µM*	3.8%	-5.2%	10.5%	?
c1ccc(Oc2ccc(-c3ccn[nH]3)cc2)cc1	3.16µM*	10.7µM*	?	?	.	?
NC(=O)C1CCN(C(=O)COc2ccc3ccccc3c2Br)CC1	0.5%	-19.0%	-0.7%	-4.4%	.	18.2%
COc1ccc(C(=O)Nc2nc3n(n2)C(c2ccc(F)cc2)C=C(c2ccc(Cl)cc2)N3)cc1 (stereo unspecified)	.	-13.9%	.	.	.	.
CC1CN(C(C)C(=O)NC(c2ccccc2)c2ccccc2)CC(C)O1 (stereo unspecified)	2.8%	-1.8%	-0.7%	-0.8%	.	-3.7%
COc1ccc(Nc2ncnc3ccc([N+](=O)[O-])cc23)c(OC)c1	-2.5%	-1.1%	-0.8%	-6.8%	-18.8%	?
CSc1ccc(/C=N/N2CCN(C)CC2)cc1	3.16µM*	21.3µM*	?	16.8%	17.8µM*	?
CCC(C)c1ccc(NC(=O)CSc2nncn2N)cc1 (stereo unspecified)	6.5%	?	16.2%	?	-11.3%	?

Assay outcomes from PubChem.
